Results filed as inconclusive are left out. Active and inactive are the calls of the source. Rule for the calls, unless noted: active = hit-call score of the fitted dose curve at least 0.9, where 1 is the maximum; inactive = score below 0.9.
How the values were obtained:
[1] = ATG_TAL_CIS: Attagene CIS-FACTORIAL HepG2 Assay for human TAL Basal Promoter (AID 2282966); settings: HepG2 Attagene cis-factorial TAL promoter reporter; actives raise or lower the signal;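 note: background control endpoint measuring basal TAL promoter reporter mRNA not a specific factor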
Method in brief: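 In this cell-based multiplex, HepG2 liver cells bearing cis-promoter reporter constructs are dosed for 24 hours. Total RNA is reverse-transcribed and amplified, labelled fragments are sized by capillary electrophoresis, and signal changes are fitted bidirectionally versus DMSO.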

[2] = ATG_TGFb_CIS: Attagene CIS-FACTORIAL HepG2 Assay for human Transforming Growth Factor (TGF) (AID 2282967); settings: HepG2 Attagene CIS TGFb reporter, mRNA transcription; actives raise or lower the signal
Method in brief: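 Endogenous TGFB1-linked transcription factor activity read as reporter mRNA via RT-PCR and capillary electrophoresis, 24 h after dosing transiently transfected HepG2 cells. Gain or loss of signal fitted relative to DMSO.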

[3] = biological target: Nuclear receptor subfamily 1 group I member 3 (Homo sapiens) (UniProt Q14994); test: ATG_CAR_TRANS: Attagene TRANS-FACTORIAL HepG2 Assay for human Constitutive Androstane Receptor (CAR) (AID 2282969; active = hit-call score of the fitted dose curve at least 0.9, where 1 is the maximum;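 note: activators raise reporter mRNA above DMSO so AC50 marks induction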); settings: HepG2 Attagene TRANS-FACTORIAL CAR reporter
Method in brief: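 Readout is reporter mRNA induction, quantified by fluorescent primer extension and capillary electrophoresis after RT-PCR. Cells were HepG2 transiently carrying chimeric NR-Gal4 constructs with GAL4-UAS reporters, treated for 24 h; activity scored upward from DMSO.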

[4] = biological target: Steroid hormone receptor ERR1 (Homo sapiens) (UniProt P11474); test: ATG_ERRa_TRANS: Attagene TRANS-FACTORIAL HepG2 Assay for human Estrogen-Related Receptor alpha (ERRa) (AID 2282971; active = hit-call score of the fitted dose curve at least 0.9, where 1 is the maximum); settings: HepG2 Attagene TRANS reporter, ERRa transactivation
Method in brief: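 Transfected HepG2, 24 h dosing, ERRa-Gal4 chimera driving GAL4-UAS reporter. Readout: reporter mRNA via RT-PCR plus capillary electrophoresis (fluorescence). Positive direction vs DMSO control.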

[5] = biological target: X-box-binding protein 1 (Homo sapiens) (UniProt P17861); test: ATG_Xbp1_CIS: Attagene CIS-FACTORIAL HepG2 Assay for human X-box Binding Protein 1 (XBP1) (AID 2282972); settings: HepG2 XBP1 cis-element reporter, Attagene multiplex; actives raise or lower the signal
Chain of X-box-binding protein 1 (Homo sapiens) (P17861 whole entry, looked up): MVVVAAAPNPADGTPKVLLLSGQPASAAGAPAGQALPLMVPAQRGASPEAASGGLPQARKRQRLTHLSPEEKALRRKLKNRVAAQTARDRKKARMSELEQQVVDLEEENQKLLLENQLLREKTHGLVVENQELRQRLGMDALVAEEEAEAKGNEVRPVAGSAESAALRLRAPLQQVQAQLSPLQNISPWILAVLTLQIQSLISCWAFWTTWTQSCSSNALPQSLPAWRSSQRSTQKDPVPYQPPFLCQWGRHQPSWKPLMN
Method in brief: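 HepG2, transient MRTU transfection (cis-promoter driven), 24 h compound exposure. Total RNA → oligo(dT) RT → PCR → 6-FAM labeling → HpaI cut → CE. Bidirectional fit vs DMSO.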

[6] = ATG_M_19_TRANS: Attagene TRANS-FACTORIAL HepG2 Assay for M19 Transcription Factor (Internal Marker) (AID 2282974; active = hit-call score of the fitted dose curve at least 0.9, where 1 is the maximum); settings: HepG2 Attagene TRANS-FACTORIAL M19 internal marker reporter
Method in brief: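 Cells: human HepG2, transiently transfected with multiplexed reporter transcription units. Exposure: 24 h. Detection: RT-PCR of reporter mRNA with capillary electrophoresis. Analysis: gain-of-signal vs DMSO.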

[7] = ATG_GAL4_TRANS: Attagene TRANS-FACTORIAL HepG2 Assay for GAL4 (Internal Marker) (AID 2282976; active = hit-call score of the fitted dose curve at least 0.9, where 1 is the maximum); settings: HepG2 Attagene TRANS GAL4 internal marker reporter
Method in brief: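 RT-PCR/capillary electrophoresis readout of reporter mRNA. HepG2, transient MRTU transfection (GAL4-UAS reporters), 24 h compound exposure. Background-control endpoint, positive direction vs DMSO baseline.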

[8] = biological target: Estrogen-related receptor gamma (Homo sapiens) (UniProt P62508); test: ATG_ERRg_TRANS: Attagene TRANS-FACTORIAL HepG2 Assay for human Estrogen-Related Receptor gamma (ERRg) (AID 2282977; active = hit-call score of the fitted dose curve at least 0.9, where 1 is the maximum;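 note: hits increase reporter signal over DMSO so potencies reflect activators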); settings: HepG2 Attagene TRANS reporter, ERRg transactivation
Method in brief: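 Transient HepG2 transfectants, 24 h compound exposure, GAL4-UAS reporter mRNA by RT-PCR/6-FAM labelling/capillary electrophoresis; positive direction vs DMSO.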

[9] = biological target: Bile acid receptor (Homo sapiens) (UniProt Q96RI1); test: ATG_FXR_TRANS: Attagene TRANS-FACTORIAL HepG2 Assay for Farnesoid X Receptor (FXR) (AID 2282979; active = hit-call score of the fitted dose curve at least 0.9, where 1 is the maximum;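 note: hits raise reporter mRNA above DMSO so AC50 marks FXR activation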); settings: HepG2 Attagene TRANS FXR-GAL4 reporter transcription
Chain of Bile acid receptor (Homo sapiens) (Q96RI1 whole entry, looked up, the tested form may be a part): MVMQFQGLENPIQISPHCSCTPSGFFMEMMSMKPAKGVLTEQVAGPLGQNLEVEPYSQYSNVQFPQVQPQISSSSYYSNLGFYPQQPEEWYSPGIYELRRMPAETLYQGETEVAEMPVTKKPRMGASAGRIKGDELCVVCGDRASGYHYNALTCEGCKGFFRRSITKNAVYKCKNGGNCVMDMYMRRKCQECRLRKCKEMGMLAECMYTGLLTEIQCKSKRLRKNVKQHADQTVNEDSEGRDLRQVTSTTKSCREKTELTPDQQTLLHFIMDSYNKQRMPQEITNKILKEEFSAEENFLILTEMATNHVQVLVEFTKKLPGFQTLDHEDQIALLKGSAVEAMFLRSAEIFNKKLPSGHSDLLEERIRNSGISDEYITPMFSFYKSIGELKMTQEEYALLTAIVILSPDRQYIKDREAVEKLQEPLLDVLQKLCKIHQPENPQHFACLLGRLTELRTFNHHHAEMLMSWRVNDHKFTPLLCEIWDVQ
Method in brief: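 Read-out: fluorescent reporter transcripts quantified by capillary electrophoresis after RT-PCR of total RNA. Source cells were HepG2 transiently carrying chimeric NR-GAL4 plus GAL4-UAS reporter units, dosed 24 h. Activity fitted upward relative to DMSO baseline.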

[10] = biological target: Oxysterols receptor LXR-beta (Homo sapiens) (UniProt P55055); test: ATG_LXRb_TRANS: Attagene TRANS-FACTORIAL HepG2 Assay for human Liver X Receptor beta (LXRb) (AID 2282981; active = hit-call score of the fitted dose curve at least 0.9, where 1 is the maximum); settings: HepG2 Attagene TRANS GAL4-LXRb reporter, mRNA
Chain of Oxysterols receptor LXR-beta (Homo sapiens) (P55055 whole entry, looked up, the tested form may be a part): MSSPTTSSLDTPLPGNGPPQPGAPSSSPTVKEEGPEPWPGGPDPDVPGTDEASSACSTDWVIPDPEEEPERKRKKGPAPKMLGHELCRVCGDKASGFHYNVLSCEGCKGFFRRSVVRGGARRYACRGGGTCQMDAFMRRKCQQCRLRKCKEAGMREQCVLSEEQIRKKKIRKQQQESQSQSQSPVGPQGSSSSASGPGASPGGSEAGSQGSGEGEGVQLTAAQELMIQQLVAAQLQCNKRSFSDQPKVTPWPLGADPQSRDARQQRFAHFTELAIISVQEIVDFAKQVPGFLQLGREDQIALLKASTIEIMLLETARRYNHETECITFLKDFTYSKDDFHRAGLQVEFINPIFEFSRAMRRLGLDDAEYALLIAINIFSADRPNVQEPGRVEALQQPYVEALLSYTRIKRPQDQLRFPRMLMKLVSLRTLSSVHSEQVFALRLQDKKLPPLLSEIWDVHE
Method in brief: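 Cells: HepG2, transiently transfected with GAL4-UAS reporter units plus LXRb-Gal4 fusion. Treatment: 24 h. Detection: reporter mRNA by RT-PCR, 6-FAM labelling, HpaI digestion, capillary electrophoresis.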

[11] = biological target: Nuclear receptor subfamily 4 group A member 2 (Homo sapiens) (UniProt P43354); test: ATG_NURR1_TRANS: Attagene TRANS-FACTORIAL HepG2 Assay for human Nuclear Receptor Related Protein 1 (NURR1) (AID 2282985; active = hit-call score of the fitted dose curve at least 0.9, where 1 is the maximum); settings: HepG2 Attagene TRANS reporter, mRNA readout
Chain of Nuclear receptor subfamily 4 group A member 2 (Homo sapiens) (P43354 whole entry, looked up): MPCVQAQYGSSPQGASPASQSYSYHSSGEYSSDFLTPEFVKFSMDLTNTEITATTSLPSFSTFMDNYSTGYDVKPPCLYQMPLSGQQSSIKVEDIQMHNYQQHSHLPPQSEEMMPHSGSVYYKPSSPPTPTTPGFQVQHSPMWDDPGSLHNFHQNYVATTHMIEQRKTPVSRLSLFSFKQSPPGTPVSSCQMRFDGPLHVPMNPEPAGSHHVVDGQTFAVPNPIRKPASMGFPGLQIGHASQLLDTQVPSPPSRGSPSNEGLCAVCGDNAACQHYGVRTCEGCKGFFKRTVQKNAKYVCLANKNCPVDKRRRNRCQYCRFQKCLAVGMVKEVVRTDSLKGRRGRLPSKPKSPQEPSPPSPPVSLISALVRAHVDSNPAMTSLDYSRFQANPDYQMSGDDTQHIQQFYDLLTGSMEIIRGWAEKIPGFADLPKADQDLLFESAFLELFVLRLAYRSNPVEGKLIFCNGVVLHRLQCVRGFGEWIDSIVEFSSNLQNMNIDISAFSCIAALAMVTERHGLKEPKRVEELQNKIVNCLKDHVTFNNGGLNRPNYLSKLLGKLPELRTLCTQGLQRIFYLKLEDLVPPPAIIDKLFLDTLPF
Method in brief: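 Cells: HepG2, transiently transfected. Exposure: 24 h. Detection: fluorescence of labelled RT-PCR products separated by capillary electrophoresis; upward fit versus DMSO.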

[12] = biological target: Transcriptional activator Myb (Homo sapiens) (UniProt P10242); test: ATG_Myb_CIS: Attagene CIS-FACTORIAL HepG2 Assay for human Myeloblastosis (Myb) Proto-Oncogene Transcription Factor (AID 2282986); settings: HepG2 Attagene CIS-FACTORIAL Myb reporter transcription; actives raise or lower the signal
Chain of Transcriptional activator Myb (Homo sapiens) (P10242 whole entry, looked up): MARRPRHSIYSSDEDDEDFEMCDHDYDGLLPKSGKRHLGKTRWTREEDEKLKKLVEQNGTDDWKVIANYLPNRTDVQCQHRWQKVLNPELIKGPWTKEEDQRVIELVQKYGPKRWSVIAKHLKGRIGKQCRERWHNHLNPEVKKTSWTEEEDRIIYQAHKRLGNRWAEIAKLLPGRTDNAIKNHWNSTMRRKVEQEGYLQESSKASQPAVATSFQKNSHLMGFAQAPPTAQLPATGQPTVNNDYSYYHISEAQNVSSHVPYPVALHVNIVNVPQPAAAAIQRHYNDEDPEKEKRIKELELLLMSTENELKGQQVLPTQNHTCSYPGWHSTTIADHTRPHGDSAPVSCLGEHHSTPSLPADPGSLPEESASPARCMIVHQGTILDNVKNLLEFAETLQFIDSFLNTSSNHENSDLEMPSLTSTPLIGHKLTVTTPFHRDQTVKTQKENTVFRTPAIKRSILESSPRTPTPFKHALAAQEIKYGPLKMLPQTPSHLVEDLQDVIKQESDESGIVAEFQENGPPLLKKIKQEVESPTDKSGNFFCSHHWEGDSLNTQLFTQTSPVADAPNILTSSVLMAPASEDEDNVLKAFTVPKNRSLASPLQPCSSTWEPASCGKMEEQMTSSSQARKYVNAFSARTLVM
Method in brief: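 Steps: transfect HepG2 with cis-regulated reporter units; dose with chemical for 24 h; isolate RNA, reverse-transcribe, PCR-amplify and FAM-label reporter sequences; digest with HpaI; resolve by capillary electrophoresis. Activity fitted in both directions relative to DMSO.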

[13] = biological target: Nuclear respiratory factor 1 (Homo sapiens) (UniProt Q16656); test: ATG_NRF1_CIS: Attagene CIS-FACTORIAL HepG2 Assay for human Nuclear Respiratory Factor 1 (NRF1) Orphan Gene (AID 2282987); settings: HepG2 NRF1 cis-element reporter, Attagene multiplex; actives raise or lower the signal
Chain of Nuclear respiratory factor 1 (Homo sapiens) (Q16656 whole entry, looked up, the tested form may be a part): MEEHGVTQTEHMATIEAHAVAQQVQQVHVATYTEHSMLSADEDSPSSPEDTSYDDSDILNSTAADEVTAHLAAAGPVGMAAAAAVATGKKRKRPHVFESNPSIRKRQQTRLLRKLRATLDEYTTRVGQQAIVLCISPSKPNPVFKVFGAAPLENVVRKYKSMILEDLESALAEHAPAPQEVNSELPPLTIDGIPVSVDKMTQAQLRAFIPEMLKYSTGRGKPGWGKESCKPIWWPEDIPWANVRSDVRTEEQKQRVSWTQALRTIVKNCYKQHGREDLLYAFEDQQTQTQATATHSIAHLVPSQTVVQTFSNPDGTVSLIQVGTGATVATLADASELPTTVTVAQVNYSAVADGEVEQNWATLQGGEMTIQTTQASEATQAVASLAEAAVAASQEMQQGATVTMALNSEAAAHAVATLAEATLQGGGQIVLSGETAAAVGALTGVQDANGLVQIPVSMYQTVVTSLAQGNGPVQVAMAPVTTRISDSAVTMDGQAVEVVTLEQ
Method in brief: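 Fluorescence intensity of labelled reporter cDNA fragments, resolved by capillary electrophoresis, served as readout for NRF1 cis-element activity. Transiently transfected HepG2 cells were dosed for 24 hours; activity in either direction was fitted against DMSO negative control.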

[14] = ATG_VDRE_CIS: Attagene CIS-FACTORIAL HepG2 Assay for human Vitamin D Receptor Element (VDRE) (AID 2282968); settings: HepG2 VDRE cis-reporter transcription, actives raise or lower the signal
Method in brief: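 In transiently transfected HepG2 liver cells, gain or loss of reporter mRNA after 24 h exposure is scored relative to DMSO, using fluorescence detection by capillary electrophoresis of RT-PCR products.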

[15] = biological target: Oxysterols receptor LXR-alpha (Homo sapiens) (UniProt Q13133); test: ATG_LXRa_TRANS: Attagene TRANS-FACTORIAL HepG2 Assay for human Liver X Receptor alpha (LXRa) (AID 2282980; active = hit-call score of the fitted dose curve at least 0.9, where 1 is the maximum); settings: HepG2 Attagene TRANS reporter, LXRa transactivation
Method in brief: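 Read-out: reporter transcript levels by RT-PCR plus capillary electrophoresis, fluorescence intensity. Transiently transfected HepG2, exogenous NR-GAL4 chimera, GAL4-UAS reporters; 24 h compound exposure. Activity = increase over DMSO negative control.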

[16] = biological target: Hepatocyte nuclear factor 4-alpha (Homo sapiens) (UniProt P41235); test: ATG_HNF4a_TRANS: Attagene TRANS-FACTORIAL HepG2 Assay for human Hepatocyte Nuclear Factor 4 alpha (HNF4a) (AID 2282982; active = hit-call score of the fitted dose curve at least 0.9, where 1 is the maximum); settings: HepG2 HNF4a transactivation reporter, mRNA readout
Chain of Hepatocyte nuclear factor 4-alpha (Homo sapiens) (P41235 whole entry, looked up): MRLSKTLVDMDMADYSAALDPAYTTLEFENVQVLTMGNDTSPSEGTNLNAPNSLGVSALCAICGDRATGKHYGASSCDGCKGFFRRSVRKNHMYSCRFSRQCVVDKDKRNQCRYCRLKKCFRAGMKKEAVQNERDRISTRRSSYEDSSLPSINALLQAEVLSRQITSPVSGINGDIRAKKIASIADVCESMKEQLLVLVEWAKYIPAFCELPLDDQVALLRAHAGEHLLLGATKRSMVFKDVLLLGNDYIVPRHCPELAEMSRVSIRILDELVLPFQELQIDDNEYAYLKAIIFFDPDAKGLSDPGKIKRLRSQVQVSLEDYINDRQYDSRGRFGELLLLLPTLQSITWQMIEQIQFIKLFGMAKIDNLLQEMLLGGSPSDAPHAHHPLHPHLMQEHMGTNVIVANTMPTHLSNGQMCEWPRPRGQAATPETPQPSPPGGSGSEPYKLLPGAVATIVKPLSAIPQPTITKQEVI
Method in brief: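 Transfected HepG2 reporter cells are dosed for 24 h; reporter RNA is reverse-transcribed, amplified, fluorescently labelled and HpaI-digested before CE sizing. Positive-direction fit against DMSO.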

[17] = ATG_M_06_TRANS: Attagene TRANS-FACTORIAL HepG2 Assay for M06 Transcription Factor (Internal Marker) (AID 2282983; active = hit-call score of the fitted dose curve at least 0.9, where 1 is the maximum); settings: HepG2 Attagene TRANS M06 internal marker reporter
Method in brief: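 After a 24 h chemical treatment of transfected HepG2, RNA underwent DNase I treatment, reverse transcription and reporter-specific PCR; labelled, HpaI-digested products were sized by capillary electrophoresis. Signal increase relative to DMSO defined activity.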

[18] = biological target: Estrogen receptor (Homo sapiens) (UniProt P03372); test: ATG_ERa_TRANS: Attagene TRANS-FACTORIAL HepG2 Assay for human Estrogen Receptor alpha (ERa) (AID 2282970; active = hit-call score of the fitted dose curve at least 0.9, where 1 is the maximum); settings: HepG2 Attagene TRANS ERa GAL4 reporter, mRNA
Chain of Estrogen receptor (Homo sapiens) (P03372 whole entry, looked up, the tested form may be a part): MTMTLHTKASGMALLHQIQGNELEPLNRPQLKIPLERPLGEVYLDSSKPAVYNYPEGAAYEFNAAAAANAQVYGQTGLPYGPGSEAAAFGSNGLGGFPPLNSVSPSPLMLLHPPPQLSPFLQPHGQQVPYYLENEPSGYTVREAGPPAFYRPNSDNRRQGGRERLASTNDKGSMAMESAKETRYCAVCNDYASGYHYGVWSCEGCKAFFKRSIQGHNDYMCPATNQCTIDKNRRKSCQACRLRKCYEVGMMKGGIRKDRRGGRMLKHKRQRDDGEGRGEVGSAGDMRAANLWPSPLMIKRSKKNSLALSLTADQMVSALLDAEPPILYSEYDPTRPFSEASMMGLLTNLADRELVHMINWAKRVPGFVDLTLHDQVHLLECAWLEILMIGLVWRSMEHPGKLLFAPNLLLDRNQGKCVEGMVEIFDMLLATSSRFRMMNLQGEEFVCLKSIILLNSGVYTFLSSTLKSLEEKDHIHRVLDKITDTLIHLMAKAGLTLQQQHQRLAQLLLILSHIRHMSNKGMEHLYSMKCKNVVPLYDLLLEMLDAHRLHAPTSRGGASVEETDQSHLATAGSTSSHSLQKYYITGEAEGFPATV
Method in brief: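 After 24 h of compound treatment, RNA from HepG2 cells bearing transfected GAL4-UAS reporter constructs is converted to cDNA, amplified and fluorescently labelled. Capillary electrophoresis resolves the ERa-linked reporter; DMSO serves as negative control.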

[19] = biological target: Glucocorticoid receptor (Homo sapiens) (UniProt P04150); test: ATG_GR_TRANS: Attagene TRANS-FACTORIAL HepG2 Assay for human Glucocorticoid Receptor (GR) (AID 2282978; active = hit-call score of the fitted dose curve at least 0.9, where 1 is the maximum;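 note: activators score as hits since higher reporter transcript over DMSO is fitted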); settings: HepG2 Attagene TRANS GR reporter, mRNA transcription
Chain of Glucocorticoid receptor (Homo sapiens) (P04150 whole entry, looked up, the tested form may be a part): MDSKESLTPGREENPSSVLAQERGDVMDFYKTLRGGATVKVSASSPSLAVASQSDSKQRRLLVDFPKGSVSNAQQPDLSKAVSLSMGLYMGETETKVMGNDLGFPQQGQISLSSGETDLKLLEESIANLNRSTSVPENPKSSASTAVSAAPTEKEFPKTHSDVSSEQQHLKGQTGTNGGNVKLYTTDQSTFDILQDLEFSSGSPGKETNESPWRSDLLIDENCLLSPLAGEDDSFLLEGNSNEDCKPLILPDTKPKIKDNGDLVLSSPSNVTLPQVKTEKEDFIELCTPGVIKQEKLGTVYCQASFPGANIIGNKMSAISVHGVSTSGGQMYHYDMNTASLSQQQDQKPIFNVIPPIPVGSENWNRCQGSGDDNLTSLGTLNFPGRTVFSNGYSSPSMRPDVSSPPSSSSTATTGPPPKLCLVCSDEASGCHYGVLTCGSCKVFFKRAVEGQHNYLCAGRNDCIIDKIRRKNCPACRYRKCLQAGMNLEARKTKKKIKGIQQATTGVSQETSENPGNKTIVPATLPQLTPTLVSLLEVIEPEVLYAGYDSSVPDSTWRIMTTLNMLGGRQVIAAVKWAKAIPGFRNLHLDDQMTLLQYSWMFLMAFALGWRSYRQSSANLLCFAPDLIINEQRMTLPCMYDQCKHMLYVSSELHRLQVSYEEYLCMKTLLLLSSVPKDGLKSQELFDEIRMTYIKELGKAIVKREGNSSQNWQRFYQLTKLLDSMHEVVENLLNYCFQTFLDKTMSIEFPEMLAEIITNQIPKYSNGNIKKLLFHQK
Method in brief: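 In this trans-factorial format, exogenous NR-GAL4 chimeric proteins in transfected HepG2 cells regulate GAL4-UAS reporter transcription. After 24 h treatment, reporter mRNA induction relative to DMSO is read by RT-PCR and capillary electrophoresis.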

[20] = ATG_M_32_TRANS: Attagene TRANS-FACTORIAL HepG2 Assay for M32 Transcription Factor (Internal Marker) (AID 2282984; active = hit-call score of the fitted dose curve at least 0.9, where 1 is the maximum;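 note: transcript level of a background control reporter unit measured by RT-PCR and capillary electrophoresis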); settings: HepG2 Attagene TRANS M32 internal marker reporter
Method in brief: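 Using transiently transfected HepG2 cells exposed to test chemicals for 24 h, reporter transcripts are converted to labelled cDNA fragments and quantified by capillary electrophoresis. DMSO defines the activity baseline.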

For `CC(=O)OC1CC(C)OC(C)O1` (configuration not stated), which outcome [1] is on record?
Its outcome is “inactive”.

What about the outcome [2] of the same molecule?
Its outcome is “inactive”.

What about the outcome [3] of the same molecule?
The outcome was “inactive”.

What about the outcome [4] of the same molecule?
The outcome was “inactive”.

What about the outcome [5] of the same molecule?
Its outcome is “inactive”.

And the outcome [6]?
Its outcome is “inactive”.

What about the outcome [7] of the same molecule?
The outcome was “inactive”.

And the outcome [8]?
Its outcome is “inactive”.

What about the outcome [9] of the same molecule?
Its outcome is “inactive”.

And the outcome [10]?
The outcome was “inactive”.

And the outcome [11]?
Its outcome is “inactive”.

And the outcome [12]?
The outcome was “inactive”.

And the outcome [13]?
The outcome was “inactive”.

Which results are given for `NC1CCCCC1`?
outcome [1]: inactive; outcome [2]: inactive; outcome [14]: inactive; outcome [5]: inactive; outcome [7]: inactive; outcome [15]: inactive; outcome [16]: inactive; outcome [17]: inactive; outcome [12]: inactive; outcome [13]: inactive

Which outcome [1] does the source give for `NC(=Nc1ccccc1)Nc1ccccc1` here?
Its outcome is “inactive”.

And the outcome [2]?
Its outcome is “inactive”.

What about the outcome [18] of the same molecule?
Its outcome is “inactive”.

And the AC50 [5]?
The AC50 was 57.2 µM (active).

What about the outcome [6] of the same molecule?
Its outcome is “inactive”.

What about the outcome [19] of the same molecule?
The outcome was “inactive”.

And the outcome [9]?
The outcome was “inactive”.

And the outcome [10]?
Its outcome is “inactive”.

What about the outcome [16] of the same molecule?
The outcome was “inactive”.

And the outcome [17]?
The outcome was “inactive”.

What about the outcome [12] of the same molecule?
The outcome was “inactive”.

What about the outcome [13] of the same molecule?
Its outcome is “inactive”.

Which outcome [1] does the source give for `CC(=O)O` here?
The outcome was “inactive”.

What about the outcome [2] of the same molecule?
The outcome was “inactive”.

And the outcome [5]?
The outcome was “inactive”.

What about the outcome [6] of the same molecule?
Its outcome is “inactive”.

And the outcome [17]?
The outcome was “inactive”.

What about the outcome [11] of the same molecule?
Its outcome is “inactive”.

And the outcome [12]?
The outcome was “inactive”.

What about the outcome [13] of the same molecule?
Its outcome is “inactive”.

With `O=C1O[C@H]([C@H](O)CO)C(O)=C1O` as the molecule, how does the outcome [1] read?
Its outcome is “inactive”.

And the outcome [2]?
Its outcome is “inactive”.

And the outcome [5]?
Its outcome is “inactive”.

What about the outcome [6] of the same molecule?
The outcome was “inactive”.

And the outcome [7]?
Its outcome is “inactive”.

What about the outcome [19] of the same molecule?
Its outcome is “inactive”.

What about the outcome [20] of the same molecule?
The outcome was “inactive”.

What about the outcome [11] of the same molecule?
Its outcome is “inactive”.

And the outcome [12]?
Its outcome is “inactive”.

What about the outcome [13] of the same molecule?
The outcome was “inactive”.

For `CN(C)CCCN(C)CCCN(C)C`, which outcome [1] is on record?
The outcome was “inactive”.

What about the outcome [2] of the same molecule?
Its outcome is “inactive”.

And the outcome [18]?
Its outcome is “inactive”.

What about the outcome [5] of the same molecule?
Its outcome is “inactive”.

And the outcome [6]?
Its outcome is “inactive”.

What about the outcome [9] of the same molecule?
Its outcome is “inactive”.

And the AC50 [15]?
The AC50 was 23.8 µM (active).

What about the outcome [12] of the same molecule?
The outcome was “inactive”.

And the outcome [13]?
Its outcome is “inactive”.
